Source: PubChem BioAssay
HT1080NT lethal: kills 2HG-producing HT-1080-NT fibrosarcoma cells. hit rate 1.6% among 360,000. AID 686970. HT-1080-NT fibrosarcoma viability, CellTiter-Glo ATP luminescence, 48 h. Potency, µM (doses to about 46.1 µM), usual class: cytotoxic;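 note: NT is the 2HG producing partner of a matched IDH1 knockdown line; nearly all actives have a fitted effect of over 55% in size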
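Compounds were tested in concentration-response format on HT-1080-NT cells for 48 hours at 37 degrees C. Cell viability came from CellTiter-Glo luminescence; curves were classified by r2, response magnitude and activity.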
TDP1 cell noCPT: qHTS for Inhibitors of human tyrosyl-DNA phosphodiesterase 1 (TDP1): qHTS in cells in absence of CPT | DT40 Tdp1-/- hTDP1 cells, no CPT, ATP luminescence, 48 h | Potency, µM (series often up to 46.2 µM), most hits filed as inhibitors | hit rate 15% among 420,000; note: nearly all actives have a fitted effect of over 55% in size
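No-CPT arm: Tdp1-/-;hTDP1 DT40 cells (400/well) plus compounds, incubated ≥48 hr at 37 °C. Readout CellTiter-Glo luminescence.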
ELG1 repair inh: blocks ELG1-dependent DNA repair in HEK293T cells; HEK293T ELG1-luciferase reporter, luminescence, 16 h; DNA damage induced by 5-fluorouridine; hit rate 2.3% among 330,000; AID 504467; Potency, µM (top dose mostly 46.1 µM), usual class: inhibitors; note: nearly all actives have a fitted effect of over 55% in size
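In this reporter screen, reduction of luminescence relative to DMSO vehicle indicated activity. Compounds and 5-fluorouridine were added together to 2,000 cells per well, incubated for 16 hr at 37 °C, then developed with ONE-Glo.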
IL1B secr inh: blocks inflammasome-driven IL-1 beta release; activity change, % at 57.5 µM; hit rate 4.7% among 360,000; THP-1 LPS/ATP IL-1B secretion, AlphaLISA, 16 h; hits give low values; in the data active = activity change below about -50%; inconclusive = mostly about -30% to -49%
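Secreted IL-1B measured by AlphaLISA bead assay after 16 h compound exposure of THP-1 cells; compounds (final up to 57.5 uM) added 1 h before LPS (250 ng/mL) and ATP (1.25 mM) stimulation; lower signal means less secretion.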
HT1080 IDH1KD tx: kills HT-1080 cells with IDH1 knockdown; Potency, µM (top dose mostly 46.1 µM), most hits filed as cytotoxic; AID 686971; HT-1080 IDH1 knockdown viability, ATP luminescence, 48 h; hit rate 2% among 360,000
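IDH1KD HT-1080 cells, 750/well, RPMI + 5% FBS; compound pinned after 2 h settling; 48 h, 37 °C; CellTiter-Glo luminescence; % activity normalised to DMSO and no-cell wells; curves fitted, classed by r2 and efficacy.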
DT40 TDP1 CPT: growth inhibition of DT40 Tdp1-/-;hTDP1 cells with camptothecin (screen for TDP1 inhibitors); chicken DT40 Tdp1-/-;hTDP1 cells + 20 nM CPT, ATP luminescence, 48 h; Potency, µM (highest dose often 46.2 µM), actives largely listed as inhibitors; hit rate 12% among 420,000; note: nearly all actives have a fitted effect of over 55% in size
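Cell growth measured by CellTiter-Glo luminescence after a minimum 48 h, 37 C compound exposure with 20 nM CPT in Tdp1-knockout DT40 cells stably expressing hTDP1, seeded 400/well; qHTS titration format.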
Hits are given with their value; i = inactive; ? = inconclusive; nt = not tested or not shown; [ ] = dose if it differs, or a comment. A selection: hits, their analogues and other compounds. The true share with any hit is near 19%. Unless noted, calls come from the whole dose curve; as a rule, active = well fitted curve in the direction sought with a large enough effect; inconclusive = small, poorly fitted or top-dose-only effect, or another doubt; inactive = no such curve, though single readings can be large; an effect the other way counts as inactive or inconclusive.

SMILES	HT1080NT lethal	TDP1 cell noCPT	ELG1 repair inh	IL1B secr inh	HT1080 IDH1KD tx	DT40 TDP1 CPT
COc1cccc(CNC(=O)Cn2c(=O)oc3cc(S(=O)(=O)N4CCCC4)ccc32)c1	nt	23.1µM	nt	nt	nt	?
C#Cc1ccc([C@@H]2C=C(C(=O)OCC=C)O[C@H](OCCCCO)C2)cc1	i	i	i	i	i	i
O=C(NCCc1ccccc1)C(=O)NCCC1CCCCN1S(=O)(=O)c1cccs1 (stereo not drawn)	i	?	i	i	i	?
CCOc1ccccc1OCC(=O)Nc1nnc(C)s1	i	i	i	-58.3	i	i
O=C(O)c1ccccc1C(=O)Nc1c(-c2ccccc2)nc2ccccn12	?	i	i	i	i	i
CCCC(C(=O)Nc1ccc2c(C)cc(=O)oc2c1)c1ccccc1 (stereo not drawn)	i	?	?	i	i	25.9µM
CCc1nc(N)c(C#N)c(-c2ccc(OC)c(OC)c2)c1C	i	?	i	i	i	i
O=C(CNS(=O)(=O)Cc1ccccc1)NNc1ccccc1	?	?	nt	i	4.1µM	i
N#C/C(=C/c1ccc(N2CCOCC2)o1)c1ccc(Cl)cc1	6.3µM	15µM	?	-78	3.5µM	?
Cc1ccc2nc(-c3cccc(Cl)c3)c(Cc3ccccc3)n2c1	i	16µM	nt	i	i	21µM
O=C(Nc1ccncc1)c1cccc(S(=O)(=O)N2CCc3ccccc32)c1	i	6.51µM	?	?	?	5.8µM
CCC(=O)N(CC)C1=C(O)c2ccccc2C(=O)C1=O	i	8.2µM	i	i	?	4.6µM
Cc1ccnc(NC(=O)/C=C/c2ccccc2Cl)c1	i	i	?	-68.5	i	i
CCC(C)NC(=O)c1c(N)n(/N=C/c2ccccn2)c2nc3ccccc3nc12 (stereo not drawn)	i	21µM	?	-83	i	21µM
CCc1cccc2c(C(=O)CN3C(=O)N(C)C4(CCCCC4)C3=O)c[nH]c12	18.4µM	8.2µM	?	i	16.4µM	3.26µM
CCN(CC)c1ccc(C(NC(=O)C(C)C)c2ccc3cccnc3c2O)cc1 (stereo not drawn)	?	2.9µM	nt	i	?	2.9µM
CCC(ONc1ccccc1C(F)(F)F)(C(=O)NN(C)C)c1ccccc1 (stereo not drawn)	i	i	i	i	i	?
Cc1ccc([C@H]2C(C#N)=C(N)Oc3cc(C)oc(=O)c32)o1	?	23µM	i	-106	i	16µM
Nc1ncnc(Oc2ccccc2F)c1[N+](=O)[O-]	i	i	i	-89.0	i	i
CCCSC(=S)c1c(C)[nH]n(-c2ccccc2)c1=O	?	16.4µM	13µM	i	13µM	20.6µM
Clc1ccccc1CN1CCN(/N=C/c2ccncc2)CC1	i	16µM	i	i	i	13µM
CC(C)c1ccc(C(=O)CSc2n[nH]c(-c3ccncc3)n2)cc1	i	?	i	i	i	i
Cc1ccc([C@@H]2C[C@H]3[C@@H](CN2S(=O)(=O)c2ccc(Cl)cc2)C(=O)C[C@@H](c2ccc(C)cc2)N3S(=O)(=O)c2ccc(Cl)cc2)cc1	i	i	nt	i	i	i
Cc1ccc(NC(=O)c2cnc(SCC(=O)c3ccccc3)n(C)c2=O)cc1	i	16.4µM	i	i	i	i
O=C(CSc1nc(=O)n(Cc2ccco2)c2c1CCC2)NCc1ccc(F)cc1	nt	i	nt	nt	nt	i
SMILES	HT1080NT lethal	TDP1 cell noCPT	ELG1 repair inh	IL1B secr inh	HT1080 IDH1KD tx	DT40 TDP1 CPT
COc1ccc([C@H]2CC(=O)C=C(c3cc(C=O)ccc3OC)C2)cc1OC	i	?	?	i	i	?
COc1cccc(-c2cc(C(=O)Nc3c(C)nn(Cc4ccccc4Cl)c3C)no2)c1	nt	13µM	nt	nt	nt	9.2µM
COC(=O)[C@]12CCCCC=C1N(CCc1ccc(OC)c(OC)c1)C(=O)[C@H](CC(=O)NCc1cccc(C(F)(F)F)c1)C2	?	16.4µM	nt	i	?	?
CCN1CCCC1CNC(=O)c1ccccc1Cl (stereo not drawn)	i	i	i	i	i[9.24 µM]	i
COc1ccccc1CCC(=O)Nc1cccc(S(=O)(=O)N2CCCC2)c1	i	?	?	i	i	?
CCCCn1nnnc1C(c1cccc2ccccc12)N1CCN(C/C=C/c2ccccc2)CC1 (stereo not drawn)	?	20.6µM	nt	-58.6	?	?
CCCNC(=S)NC1CC2CCC(C1)N2Cc1ccccc1 (stereo not drawn)	i	i	i	i	i	?
COc1ccc(OC)c(C(=O)Nc2c(O)ccc3ccccc23)c1	i	16µM	nt	?	i	21µM
CC(Oc1ccc(Cl)cc1Cl)C(=O)Nc1ccncc1 (stereo not drawn)	?	9.2µM	5.8µM	i	?	21µM
COc1ccc(NC(=O)Nc2cccc3c2O[C@H](CN(C)S(C)(=O)=O)[C@@H](C)CN([C@H](C)CO)C3=O)cc1	i	i	?	i	i	i
Cc1cc(C)c(NC(=O)c2c(C)oc3c2C2=NCCN2C=N3)c(C)c1	nt	16µM	nt	nt	nt	16µM
Fc1ccc(-c2c[nH]c(=S)n2Cc2ccccc2)cc1	i	?	i	?	i	20.6µM
O=C(Nc1nnc([C@@H]2C[C@H](O)[C@@H](CO)O2)s1)c1c(F)cccc1F	i	i	nt	-56	i	i
O=C(Nc1cccs1)Nc1c(F)cc(F)cc1Br	i	23.1µM	i	i	i	7.31µM
Cc1ccc(N2CC(NC(=O)C3CCCCC3)CC2=O)cc1C (stereo not drawn)	nt	i	nt	nt	nt	i
O=C1C=C(O)c2[nH]c(=O)ccc2C1=O	i	i	nt	i	i	i
CCC12CN3CC(C)(CN(C1)C3c1ccc(O)cc1O)C2=O (stereo not drawn)	nt	i	nt	nt	nt	i
COc1ccc(Oc2ncc3nc(C)c(=O)n(C)c3n2)cc1	nt	i	nt	nt	nt	i
C=CCN(CC=C)C(=S)NC(=O)c1ccc(OC)c(Br)c1	?	5.8µM	i	i	3.2µM	12µM
COc1ccc2c(c1)CC=C1C2CCC2(C)C(=O)C(=NO)CC12 (stereo not drawn)	i	?	nt	-88	i	?
COc1ccc(Nc2nc(N3CCN(S(C)(=O)=O)CC3)nc3ccccc23)c(OC)c1	i	?	?	i	i	?
